Potency and outcome data for eight compounds are collected here from PubChem BioAssay (Tox21).

Values joined by “and” are separate entries in the source; they are usually repeats but may differ in a detail not shown here. Equal values may be shown once. Inconclusive results are not listed. The source holds several records for some structures; these can differ, active in one and inactive in another. Active and inactive are the calls of the source. Unless noted, the call rests on the fitted dose curve; in most records, active means well fitted curve in the direction sought with a large enough effect in the repeat runs; inconclusive means weak or mixed curves; inactive means no such curve, though single readings can be large; an effect the other way counts as inactive or inconclusive.

Experiment [1] in a line: qHTS assay for small molecules that induce genotoxicity in human embryonic kidney cells expressing luciferase-tagged ATAD5 (AID 651632). Further: nearly all actives have a fitted effect of over 15% in size. Further: potency means the concentration at half of the fitted maximal effect. In outline:
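Quantitative HTS in HEK293T expressing luciferase-tagged ATAD5, whose levels rise upon DNA damage. Exposure ran 16 hr at 37C and 5% CO2, with luminescence read 30 min after Amplite addition at room temperature.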
On the technique in general: In qHTS, concentration-response curves come from the screen itself.

The nature of experiment [2]: qHTS assay for small molecule agonists of the p53 signaling pathway - cell viability (AID 651633; calls by dose curve; further: series mostly up to about 83 µM; nearly all actives have a fitted effect of over 30% in size). In short, it runs like this: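 p53RE-bla cells were treated with compound for 16 hours at 37 C. Cytotoxicity was then measured as CellTiter-Glo luminescence after 30 min at room temperature.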
Experiment [3] in a line: qHTS assay for small molecules that induce genotoxicity in human embryonic kidney cells expressing luciferase-tagged ATAD5 - cell viability (AID 651634; calls by dose curve; further: nearly all actives have a fitted effect of over 25% in size; further: potency means the concentration at half of the fitted maximal effect). In short, it runs like this: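 After 15.5 hr incubation with compound at 37C, 5% CO2, HEK293T ATAD5-luciferase cells received CellTiter-Fluor reagent; fluorescence intensity was quantified following 30 min at 37C.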
Experiment [4] can be described thus: qHTS assay for small molecule disruptors of the mitochondrial membrane potential - cell viability (AID 720634; calls by dose curve; further: nearly all actives have a fitted effect of over 20% in size; further: potency means the concentration at half of the fitted maximal effect). In short, it runs like this: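 ATP-based luminescent viability readout (CellTiter-Glo, 30 min, room temperature) in HepG2 cells multiplexed with the m-MPI membrane potential dye; compound exposure lasted 1 hr at 37 C.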
The nature of experiment [5]: qHTS assay for small molecule disruptors of the mitochondrial membrane potential (AID 720635). Further: potency means the concentration at half of the fitted maximal effect. In outline:
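HepG2 cells exposed to compound 1 hr at 37C, then Mito-MPS dye 30 min. Ratio read of aggregate (540/590 nm) versus monomer (490/535 nm) fluorescence.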

Experiment [6] is described as follows: qHTS assay to test for compound auto fluorescence at 590 nm (red) in HepG2 cells (AID 720674). In short, it runs like this: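 HepG2 cells, 2,000 per well in MEM with 10% FBS, attached overnight at 37 C, then got 23 nL compound or DMSO. After 1 hr at 37 C, 5% CO2, red fluorescence was read at 540/590 nm against Rose Bengal sodium as reference.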
Experiment [7] is described as follows: qHTS assay to test for compound auto fluorescence at 535 nm (green) in HepG2 cells (AID 720675).
A short description of experiment [8]: qHTS assay to test for compound auto fluorescence at 460 nm (blue) in HEK293 cells (AID 720678). In short, it runs like this:
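Cells were seeded and left to adhere for 4-5 hr at 37C. Compounds were then pin-transferred. After an overnight incubation at 37C under 5% CO2, intrinsic fluorescence at 405/460 nm was measured and referenced to triamterene.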

Experiment [9] is described as follows: qHTS assay to test for compound auto fluorescence at 590 nm (red) in HEK293 cells (AID 720679). In short, it runs like this: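 Each well held 2,000 HEK293 cells in medium containing 10% dialyzed FBS. Following 4-5 hr attachment at 37C, 23 nL test compound or DMSO was added; plates sat overnight, and red fluorescence (540/590nm) was recorded.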
Experiment [10] is described as follows: qHTS assay to test for compound auto fluorescence at 535 nm (green) in HEK293 cells (AID 720680).
A short description of experiment [11]: qHTS assay to test for compound auto fluorescence at 460 nm (blue) in HEK293 cell free culture (AID 720681). In short, it runs like this:
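Compounds were added to cell-free DMEM with 10% FBS and fluorescence read directly. The blue channel used 405 nm excitation and 460 nm emission, with triamterene as the reference fluorophore.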

Experiment [12] in a line: qHTS assay to test for compound auto fluorescence at 535 nm (green) in HEK293 cell free culture (AID 720682). In outline:
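DMEM + 10% FBS, cell-free; cpd or DMSO pinned in; Ex485/Em535 read; output as fluorescein-equivalent signal.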

The nature of experiment [13]: qHTS assay to test for compound auto fluorescence at 590 nm (red) in HEK293 cell free culture (AID 720683). In outline:
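Cell-free wells of DMEM with 10% FBS received compound, and intrinsic fluorescence was read at excitation/emission 540/590 nm. Values expressed as equivalence to Rose Bengal sodium.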

The nature of experiment [14]: qHTS assay to test for compound auto fluorescence at 590 nm (red) in HepG2 cell free culture (AID 720684). In outline:
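Auto fluorescence equivalency versus Rose Bengal sodium, red channel Ex/Em 540/590 nm; compounds in cell-free MEM/10% FBS; DMSO vehicle control.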

A short description of experiment [15]: qHTS assay to test for compound auto fluorescence at 460 nm (blue) in HepG2 cell free culture (AID 720685). In short, it runs like this: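 Cell-free plates of MEM plus 10% FBS received 23 nL compound or DMSO vehicle; blue-channel (405/460 nm) intensity scored against triamterene as reference fluorophore.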
A short description of experiment [16]: qHTS assay to test for compound auto fluorescence at 460 nm (blue) in HepG2 cells (AID 720687). In short, it runs like this: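 HepG2 cells in MEM with 10% FBS, attached overnight at 37 C, were exposed to compound or DMSO for 1 hr at 37 C, 5% CO2. Blue fluorescence was read at 405/460 nm, with triamterene as reference fluorophore.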
Experiment [17] concerns the target Glucocorticoid receptor (Homo sapiens) (UniProt P04150). The experiment is described as follows: qHTS assay to identify small molecule agonists of the glucocorticoid receptor (GR) signaling pathway (AID 720691; active means well fitted activation curve with a large enough effect in the signal ratio in the repeat runs, not every such curve was filed as active; the % refers to the signal ratio; further: potency means the concentration at half of the fitted maximal effect). In outline: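 Cells: GR-bla HeLa, endogenous GR with stably integrated GRE-beta-lactamase reporter. Treatment 18 h, 37 C, compounds delivered in DMSO. Detection via LiveBLAzer B/G FRET substrate, 2 h RT, fluorescence intensity.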

The target is the same in experiment [18]. Description: qHTS assay to identify small molecule antagonists of the glucocorticoid receptor (GR) signaling pathway (AID 720692; active means well fitted inhibition curve with a large enough effect in the signal ratio in the repeat runs, not every such curve was filed as active; the % refers to the signal ratio). In outline:
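Quantitative HTS in antagonist format: HeLa cells expressing endogenous GR and a stably integrated GRE-bla reporter, stimulated with 5 nM dexamethasone (final) alongside test compounds for 18 h.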

The nature of experiment [19]: qHTS assay for small molecule agonists of the p53 signaling pathway (AID 651631; calls by dose curve; further: nearly all actives have a fitted effect of over 15% in size). In short, it runs like this:
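Testing took place in human colorectal HCT-116 cells with stable p53RE-driven beta-lactamase. After 16 h of compound exposure at 37 °C, a FRET substrate was added and fluorescence recorded 2 h later.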

Experiment [20] is described as follows: qHTS assay to test for compound auto fluorescence at 535 nm (green) in HepG2 cell free culture (AID 720686).

Glucocorticoid receptor (Homo sapiens), sequence (P04150 whole entry, looked up): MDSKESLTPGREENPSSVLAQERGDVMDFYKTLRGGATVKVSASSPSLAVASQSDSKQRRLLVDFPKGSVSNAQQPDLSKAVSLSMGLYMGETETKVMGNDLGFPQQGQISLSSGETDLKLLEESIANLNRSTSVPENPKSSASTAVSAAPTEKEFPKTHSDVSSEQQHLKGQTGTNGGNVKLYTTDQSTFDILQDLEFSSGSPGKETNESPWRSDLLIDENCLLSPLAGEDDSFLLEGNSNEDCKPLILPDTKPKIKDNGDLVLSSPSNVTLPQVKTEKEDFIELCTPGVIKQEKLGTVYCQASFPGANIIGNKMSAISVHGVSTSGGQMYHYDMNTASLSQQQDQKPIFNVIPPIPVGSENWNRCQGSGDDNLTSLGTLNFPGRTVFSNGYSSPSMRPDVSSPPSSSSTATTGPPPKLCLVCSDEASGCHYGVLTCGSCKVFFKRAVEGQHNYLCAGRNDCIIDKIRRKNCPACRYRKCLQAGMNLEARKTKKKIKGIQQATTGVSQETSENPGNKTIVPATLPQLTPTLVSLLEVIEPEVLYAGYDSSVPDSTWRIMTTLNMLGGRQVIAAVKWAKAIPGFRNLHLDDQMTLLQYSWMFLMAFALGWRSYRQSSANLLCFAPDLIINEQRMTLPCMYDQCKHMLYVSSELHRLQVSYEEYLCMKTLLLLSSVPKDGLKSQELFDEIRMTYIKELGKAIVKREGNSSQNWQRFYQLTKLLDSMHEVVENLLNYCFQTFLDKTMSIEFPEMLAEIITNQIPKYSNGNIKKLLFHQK

`Clc1nc(Cl)nc(Cl)n1`: the Potency result in [1], in experiment [2], in experiment [3], in experiment [4], in experiment [5] and in experiment [17] was “inactive” in each case. Also, the Potency entry in experiment [18] is “inactive”. Besides, the outcome in [6], in [7], in experiment [8], in experiment [9], in experiment [10] and in experiment [11] was inactive. The outcome in experiment [12], in experiment [13], in experiment [14], in experiment [15] and in [16] was inactive.
Turning to `CCCCCCCCC(=O)NCc1ccc(O)c(OC)c1`, the Potency result in experiment [1], in [2], in experiment [3] and in experiment [4] was “inactive” throughout. In addition, the result in experiment [7], in experiment [8], in experiment [9], in [10], in experiment [11] and in experiment [12] was inactive. For the same compound, the result in experiment [14], in experiment [15] and in experiment [16] was inactive. In experiment [17], the Potency is 30.1 µM (active).
Regarding `Cc1ccccc1[N+](=O)[O-]`, the Potency result in [1], in experiment [2], in [3], in experiment [4], in [5] and in experiment [17] was “inactive” in each case. The Potency result in [18] was “inactive”. Besides, the outcome in [6], in [7], in experiment [8], in [9], in experiment [10] and in experiment [11] was inactive. Further, the compound was called inactive in [12], in experiment [13], in experiment [14], in experiment [15] and in [16].
Turning to `Cc1ccc2c(c1N)C(=O)c1ccccc1C2=O`, the Potency in [1] was 13.5 µM (active) and 9.69 µM (active); in [3] it was 12.2 µM (active); in experiment [5] it was 480 nM (active) and 386 nM (active). In addition, the Potency entry in [2] and in experiment [17] was “inactive” each time. In addition, the call in experiment [6], in [7], in experiment [8], in experiment [9], in experiment [10] and in experiment [11] was inactive. Further, the result in experiment [12], in experiment [13], in [14], in experiment [15] and in experiment [16] was inactive.
`c1ccc(-c2cccc(-c3ccccc3)c2)cc1`: the Potency result in [19] and in experiment [2] was “inactive” throughout. The result in [8], in experiment [9], in experiment [10], in experiment [11], in experiment [12] and in [14] was inactive. Moreover, the call in experiment [15], in experiment [20] and in experiment [16] was inactive.
Consider `CCCCCCCCOC(=O)c1ccccc1C(=O)OCCCCCCCC`, for which the Potency result in experiment [1], in experiment [2], in [3], in experiment [4] and in experiment [5] was “inactive” in each case. Besides, the compound was called inactive in experiment [6], in experiment [7], in experiment [8], in experiment [9], in experiment [10] and in experiment [11]. The outcome in experiment [12], in experiment [13], in [14], in [15], in experiment [20] and in experiment [16] was inactive.
As for `CCC(C)(C)c1ccc(O)cc1`, the Potency entry in experiment [1], in [2], in [3], in experiment [17] and in experiment [18] was “inactive” throughout. Further, the Potency was 55 µM (active) and inactive in experiment [4]; 26.6 µM (active) and 17.4 µM (active) and 15.4 µM (active) in experiment [5]. The outcome in experiment [6], in experiment [7], in experiment [8], in experiment [9], in [10] and in [11] was inactive. Moreover, the result in experiment [12], in [13], in [14], in experiment [15], in experiment [20] and in [16] was inactive.
As to `NNC(=S)NN`, the Potency entry in experiment [2], in experiment [3], in [4] and in experiment [5] was “inactive” each time. Also, the call in experiment [6], in experiment [7], in experiment [8], in [9], in experiment [10] and in experiment [11] was inactive. In addition, the compound was called inactive in experiment [12], in experiment [14], in experiment [15], in [20] and in experiment [16].
